# Test results taken from ChEMBL document CHEMBL3988442, “University of Dundee, Small-Polar-MMV Screening Library” (2021).
# About 1,000 (1.4%) of roughly 69,000 compounds showed an effect of 50% or more. Only a selection was taken, and strong results are over-represented in it overall.
# System: Leishmania donovani
# Assay: Leishmania intramacrophage assay
# Type: functional, organism-based
# Set-up: scale not given: in the data most compounds retested in dose-response had high values
compound,measurement,setting,value
CCNc1ncc2c(n1)CN(c1ccc(OC(F)(F)F)cc1)C2=O,Percent Effect,"30.3 µM, […]",23.96%
OC1(CNCc2ccc(F)c(C(F)(F)F)c2)CCSCC1,Percent Effect,"30.3 µM, […]",40.38%
CN1CCC(O)(CNCc2ccc(F)c(C(F)(F)F)c2)CC1,Percent Effect,"30.3 µM, […]",85.74%
OC1(CNCc2ccc(F)c(C(F)(F)F)c2)CCOC1 (stereo not given),Percent Effect,"30.3 µM, […]",25.18%
CC(C)N1CCN(c2ccc3ccc(C(=O)NC4CCCC4)cn23)CC1.O=C(O)C(F)(F)F,Percent Effect,"30.3 µM, […]",37.85%
N#Cc1cc(F)c(NCCCOCC2CCOC2)c(F)c1 (stereo not given),Percent Effect,"30.3 µM, […]",29.08%
CCc1c(C)nc(C)nc1N1C[C@@H](CN(C)CCN(C)C)[C@@H](CO)C1,Percent Effect,"30.3 µM, […]",30.66%
CCc1c(C)nc(C)nc1N1C[C@@H](CN(C)C)[C@@H](CO)C1,Percent Effect,"30.3 µM, […]",54.47%
CCc1c(C)nc(C)nc1N1C[C@@H](CN(CC)CCO)[C@@H](CO)C1,Percent Effect,"30.3 µM, […]",-0.6836%
Cn1ccnc1CN1C[C@@H](CN2CCCC2)[C@@H](CO)C1,Percent Effect,"30.3 µM, […]",30.27%
CCN1CC[C@]2(CN(Cc3nccs3)C[C@H]2c2ccccc2)C1=O.O=C(O)C(F)(F)F,Percent Effect,"30.3 µM, […]",23.61%
COc1ccc(-c2n[nH]c(C)c2CC(=O)NCCN2CCOCC2)cc1,Percent Effect,"30.3 µM, […]",-10.63%
Cc1noc(C)c1CS(=O)(=O)C(C)C(=O)N(C)c1ccccc1 (stereo not given),Percent Effect,"30.3 µM, […]",39.61%
Cc1noc(CS(=O)(=O)C(C)C(=O)N(C)c2ccccc2)n1 (stereo not given),Percent Effect,"30.3 µM, […]",12.83%
Cc1cc(CS(=O)(=O)C(C)C(=O)N(C)c2ccccc2)on1 (stereo not given),Percent Effect,"30.3 µM, […]",59.375%
Cc1cc(C)n(CC2CN(Cc3cc(C)on3)CCO2)n1 (stereo not given),Percent Effect,30 µM,28.82%
O=C(CN1CCOCS1(=O)=O)NCc1ccccc1,Percent Effect,"30.3 µM, […]",-15.82%
COC1COC2(CCN(Cc3ccc4c(c3)OCO4)CC2)C1.O=C(O)C(F)(F)F (stereo not given),Percent Effect,"30.3 µM, […]",2.758%
CC(C)n1c(C2CCCN(CCS(C)(=O)=O)C2)nc2ccccc21 (stereo not given),Percent Effect,"30 µM, 30.03 µM",13.25%
CC(C)n1c(C2CCCN(CC(N)=O)C2)nc2ccccc21 (stereo not given),Percent Effect,"30.3 µM, […]",0.009374%
CC(C)OCCCN1CCCC(c2nc3ccccc3n2C(C)C)C1 (stereo not given),Percent Effect,"30 µM, 30.03 µM",51.41%
CC(C)c1noc(OCc2cccc(C#N)c2)n1,Percent Effect,"30.3 µM, […]",36.94%
CN1CCN(Cc2noc(-c3cc(-c4ccccc4F)n[nH]3)n2)CC1,Percent Effect,"30.3 µM, […]",-14.35%
c1cc2c(cc1-n1nc(C3CC3)nc1-c1csnn1)OCCO2,Percent Effect,"30.3 µM, […]",-0.4467%
CC(CNC(=O)c1c[nH]nn1)Oc1ccc(Cl)cc1 (stereo not given),Percent Effect,"30.3 µM, […]",-48.71%
c1ccn2c(C3CCCN(c4ncnc5c4CCNC5)C3)nnc2c1 (stereo not given),Percent Effect,"30.3 µM, […]",-1.091%
c1cc(C2CCN(c3ncnc4c3CCNCC4)CC2)ccn1,Percent Effect,"30.3 µM, […]",3.191%
Clc1cccc(C2CCN(c3ncnc4c3CCNC4)C2)c1 (stereo not given),Percent Effect,"30.3 µM, […]",76.01%
c1ccc(C2CCCN(c3ncnc4c3CCNC4)CC2)cc1 (stereo not given),Percent Effect,"30.3 µM, […]",74.19%
c1ccc(C2CCN(c3ncnc4c3CCNC4)CC2)cc1,Percent Effect,"30.3 µM, […]",29.27%
c1ccc2c(c1)CN(c1ncnc3c1CCNC3)CCO2,Percent Effect,"30.3 µM, […]",24.34%
N#Cc1cc(C(F)(F)F)ccc1NCC1CCS(=O)(=O)CC1,Percent Effect,"30.3 µM, […]",3.711%
O=C(c1cc[nH]n1)N1CCC(c2cc(Nc3ccccn3)n[nH]2)CC1,Percent Effect,"30.3 µM, […]",6.823%
Cc1ccc(NC2CCN(C(=O)c3cccc4[nH]ncc34)CC2)nn1,Percent Effect,"30.3 µM, […]",16.62%
Cc1cc(CCC(=O)N2CC[C@H](O)C2)ccc1Br,Percent Effect,"30.3 µM, […]",-18.41%
COc1ccccc1C(C)CC(=O)N1CC[C@H](O)C1 (stereo not given in full),Percent Effect,"30.3 µM, […]",5.433%
Cc1ccccc1C(C)CC(=O)N1CC[C@H](O)C1 (stereo not given in full),Percent Effect,"30.3 µM, […]",50.74%
COCCNc1ccccc1CNC(=O)NCc1cnc(C)s1,Percent Effect,"30.3 µM, […]",19.41%
c1cnn(CC2CCCN2Cc2nc(-c3ccoc3)no2)c1 (stereo not given),Percent Effect,"30 µM, 30.03 µM",-37.38%
Cn1nc(C(=O)NCc2ccccc2C(F)(F)F)c2c1CCS(=O)(=O)C2,Percent Effect,"30.3 µM, […]",36.38%
CCN1CC2(CCCCN2C(=O)c2ccsc2)CC1=O (stereo not given),Percent Effect,"30.3 µM, […]",22.42%
C=C1C(C)(C)[C@H]2CC[C@]1(C(=O)N1CCC(Cn3cc(CO)nn3)CC1)C2,Percent Effect,"30.3 µM, […]",-11.33%
Cc1nc(CN2C(=O)CCC23CCN(Cc2ccco2)CC3)cs1,Percent Effect,"30.3 µM, […]",23.38%
Cc1nc(CN2CCC23CCN(C(=O)c2ccco2)CC3)cs1,Percent Effect,"30.3 µM, […]",26.24%
Cc1nc(CN2CCC23CCN(Cc2ccco2)CC3)cs1,Percent Effect,"30.3 µM, […]",53.61%
Cc1nc(CN2CCC3(C2)CN(C(=O)c2ccc[nH]2)C3)cs1,Percent Effect,"30.3 µM, […]",35.81%
Cc1nc(CN2CCC3(C2)CN(Cc2ccco2)C3)cs1,Percent Effect,"30.3 µM, […]",58.57%
Cc1nc(CN2CCC3(CCCN(Cc4ccoc4)C3)C2=O)cs1.O=C(O)C(F)(F)F.O=C(O)C(F)(F)F (stereo not given),Percent Effect,"30.3 µM, […]",15.73%
Cc1nc(CN2CCN(C(=O)CCc3ccco3)CC2)cs1,Percent Effect,30 µM,15.52%
Cc1nc(CN2CCC23CCN(Cc2ccoc2)CC3)cs1,Percent Effect,"30.3 µM, […]",63.43%
Cc1nc(CN2C(=O)CCC23CCN(Cc2ccoc2)CC3)cs1.O=C(O)C(F)(F)F.O=C(O)C(F)(F)F,Percent Effect,"30.3 µM, […]",9.105%
CCCc1nc(CN(CC)C(=O)c2ccc3ncsc3c2)no1,Percent Effect,"30.3 µM, […]",-29.17%
COc1ccc(-c2nccn2CC(O)CN2CCCC2)c(F)c1 (stereo not given),Percent Effect,"30.3 µM, […]",5.05%
COc1ccc2cnn(CC(=O)NC3CCCCC3)c(=O)c2c1OC,Percent Effect,"30.3 µM, […]",14.43%
CNS(=O)(=O)CCn1cc(-c2ccc(OC)c(OC)c2)nn1,Percent Effect,"30.3 µM, […]",27.44%
CCn1cc2c(n1)C(COC)CN(C(=O)COc1ccccc1C)C2 (stereo not given),Percent Effect,"30 µM, 30.03 µM",-0.4533%
CC(C)c1ncncc1C(=O)N1CCN(Cc2ccccn2)CC1,Percent Effect,30 µM,24.52%
NC(=O)c1cccc(OCC(=O)NS(=O)(=O)c2ccc3c(c2)CCC3)c1,Percent Effect,30 µM,8.199%
Cc1nn(C)c(N2CCOCC2)c1CNC1COc2ccccc2C1 (stereo not given),Percent Effect,30 µM,6.69%
CC(=O)NCCCc1ncnn1-c1cccc(Cl)c1,Percent Effect,"30.3 µM, […]",-4.184%
O=C(NCCC(=O)N1CCCc2ccccc21)c1c(F)cccc1F,Percent Effect,30 µM,15.29%
O=C(NCC(=O)N1CCCc2ccccc21)c1c(O)cc(F)cc1F,Percent Effect,30 µM,16.08%
O=C(NCCC(=O)N1CCCc2ccccc21)c1c(O)cc(F)cc1F,Percent Effect,"30 µM, 30.03 µM",50.32%
Cc1ccc(CN2C[C@@H]3[C@@H](C(=O)NCC(C)C)CCS(=O)(=O)[C@@H]3C2)cc1.O=C(O)C(F)(F)F,Percent Effect,"30.3 µM, […]",-6.029%
CCc1nnc(SCC(=O)Nc2cc(C(C)(C)C)nn2C)[nH]1,Percent Effect,"30.3 µM, […]",21.82%
CCc1cc(NCC(N)=O)nc(N2CCCCC2)n1,Percent Effect,"30.3 µM, […]",21.93%
CCc1cc(NC2CCS(=O)(=O)CC2)nc(N2CCCCC2)n1,Percent Effect,"30.3 µM, […]",-6.887%
CCc1cc(NC2CCN(CC(N)=O)CC2)nc(N2CCCCC2)n1,Percent Effect,"30.3 µM, […]",55.44%
CCc1ccsc1C(=O)N1CCN(C(=O)c2ccc(C)o2)CC1,Percent Effect,"30.3 µM, […]",56.23%
COC(=O)c1sccc1CN1CCN(C(=O)c2ccc(C)o2)CC1,Percent Effect,"30.3 µM, […]",23.22%
CCc1ccsc1C(=O)N1CCS(=O)(=O)CC1,Percent Effect,"30.3 µM, […]",9.315%
O=C(c1ccc2[nH]c(=O)[nH]c2c1)N1CCC(Nc2cccnn2)CC1,Percent Effect,30 µM,-0.4678%
Oc1ccc(Br)c(CNc2cccc(-c3nnc[nH]3)c2)c1,Percent Effect,"30.3 µM, […]",51.72%
c1cc(NCc2ccsc2)cc(-c2nnc[nH]2)c1,Percent Effect,"30.3 µM, […]",34.15%
Oc1c(F)cc(CNc2cccc(-c3nnc[nH]3)c2)cc1F,Percent Effect,"30.3 µM, […]",16.51%
CN(CCO)C(=O)Nc1ccn(-c2cccc(C(F)(F)F)c2)n1,Percent Effect,"30.3 µM, […]",13.55%
Cc1nc2n(n1)CC(NCc1csc(-c3ccsc3)n1)CC2 (stereo not given),Percent Effect,30 µM,1.329%
O=C(NC[C@H]1OC[C@@H](NC2COC2)[C@@H]1O)c1cccs1,Percent Effect,"30.3 µM, […]",17.79%
Cc1ccc2c(c1)C(=O)NCC1(CCN(C(=O)c3cc(C)no3)CC1)O2,Percent Effect,"30.3 µM, […]",77.82%
Cc1ccc2c(c1)C(=O)NCC1(CCN(C(=O)c3ccccn3)CC1)O2,Percent Effect,"30.3 µM, […]",39.06%
Cc1ccc2c(c1)C(=O)NCC1(CCN(C(=O)c3ccnn3C)CC1)O2,Percent Effect,"30.3 µM, […]",23.56%
Cc1cccc(C)c1OC1CN(C(=O)C2CC(=O)N(C(C)(C)C)C2)C1 (stereo not given),Percent Effect,"30.3 µM, […]",48.27%
CN1C(=O)C(c2ccccc2)CC12CCN(CCN)CC2 (stereo not given),Percent Effect,"30.3 µM, […]",16.5%
CCc1cc(NCCCOC2CCN(C)CC2)ncn1,Percent Effect,"30.3 µM, […]",-6.301%
CCc1cc(NCCCOC2CCCC2)ncn1,Percent Effect,"30.3 µM, […]",51.18%
CCc1cc(NCCCN(C)C2CCCC2)ncn1,Percent Effect,"30.3 µM, […]",22.72%
Cn1ccc(CN2CCC3(CCCN3CC3CC3)CC2)n1.O=C(O)C(F)(F)F.O=C(O)C(F)(F)F,Percent Effect,"30.3 µM, […]",41.38%
O=C(CC1CN(Cc2ccccc2)CCO1)NC1CCSCC1 (stereo not given),Percent Effect,"30.3 µM, […]",18.94%
Cc1ccc(CC(=O)N(C)CC2(O)CCN(c3ccccn3)C2)s1 (stereo not given),Percent Effect,"30 µM, 30.03 µM",24.75%
CC(=O)c1cnc(NCCN2CCCC(c3ccccc3)C2)nc1C (stereo not given),Percent Effect,"30.3 µM, […]",-39.73%
O=C(C1CCCOC1)N1CCN(CC(F)(F)F)c2ccccc21 (stereo not given),Percent Effect,"30.3 µM, […]",-20.84%
O=C(C1CCOC1)N1CCN(CC(F)(F)F)c2ccccc21 (stereo not given),Percent Effect,"30.3 µM, […]",25.18%
O=C(C1COCCO1)N1CCN(CC(F)(F)F)c2ccccc21 (stereo not given),Percent Effect,"30.3 µM, […]",56.8%
CC(C)(C)c1cc(CN2C[C@@H]3CC[C@H](C2)N(Cc2ccccn2)C3)n[nH]1,Percent Effect,"30.3 µM, […]",9.516%
CC(C)Cc1cc(CN2C[C@H]3CC[C@@H]2CN(Cc2cscn2)C3)n[nH]1,Percent Effect,"30.3 µM, […]",2.738%
CC(C)(C)c1cc(CN2C[C@H]3CC[C@@H]2CN(Cc2cscn2)C3)n[nH]1,Percent Effect,"30.3 µM, […]",99.99%
CCCc1n[nH]c(C2CN(C(=O)c3ccco3)CCO2)n1 (stereo not given),Percent Effect,"30 µM, 30.03 µM",22.5%
Cc1nc2c(c(NCCCN3CCOCC3)n1)CCN(C)C2,Percent Effect,"30.3 µM, […]",22.12%
Cc1nc2c(c(NCCN3CCOCC3)n1)CCN(C)C2,Percent Effect,"30.3 µM, […]",32.47%
CCN(CC)CCCNc1nc(C)nc2c1CCN(C)C2.O=C(O)CC(O)(CC(=O)O)C(=O)O,Percent Effect,"30.3 µM, […]",53.93%
